Measurements published in PubChem BioAssay (EPA / NIEHS).
Inconclusive results are not listed. Some compounds were tested as several samples or in several runs, with calls that do not always agree. Activity calls are given as the source filed them. Rule for the calls, unless noted: active = hit-call score of the fitted dose curve at least 0.9, where 1 is the maximum; inactive = score below 0.9.

How the values were obtained:
[1] = biological target: Glucocorticoid receptor (Homo sapiens) (UniProt P04150); assay: ATG_GR_TRANS: Attagene TRANS-FACTORIAL HepG2 Assay for human Glucocorticoid Receptor (GR) (AID 2282978; active = hit-call score of the fitted dose curve at least 0.9, where 1 is the maximum;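 note: activators score as hits since higher reporter transcript over DMSO is fitted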); settings: HepG2 Attagene TRANS GR reporter, mRNA transcription
Procedure, shortened: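 Exogenous NR-GAL4 fusion activity was assessed through induced GAL4-UAS reporter transcripts in transfected human HepG2 cells, quantified after 24 h by RT-PCR and fluorescent capillary electrophoresis with DMSO as baseline.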

[2] = ATG_M_32_TRANS: Attagene TRANS-FACTORIAL HepG2 Assay for M32 Transcription Factor (Internal Marker) (AID 2282984; active = hit-call score of the fitted dose curve at least 0.9, where 1 is the maximum;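 note: transcript level of a background control reporter unit measured by RT-PCR and capillary electrophoresis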); settings: HepG2 Attagene TRANS M32 internal marker reporter
Procedure, shortened: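 HepG2 cells transiently transfected with multiple GAL4-UAS reporter transcription units, dosed for 24 hours; reporter mRNA quantified by RT-PCR, 6-FAM primer extension, HpaI digestion and capillary electrophoresis. Gain-of-signal fitted versus DMSO baseline; internal background-control marker.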

[3] = biological target: Transcriptional activator Myb (Homo sapiens) (UniProt P10242); assay: ATG_Myb_CIS: Attagene CIS-FACTORIAL HepG2 Assay for human Myeloblastosis (Myb) Proto-Oncogene Transcription Factor (AID 2282986); settings: HepG2 Attagene CIS-FACTORIAL Myb reporter transcription; actives raise or lower the signal
Procedure, shortened: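 In this HepG2 transient-transfection format, cis-regulated reporter mRNA is quantified 24 h post-dosing by RT-PCR with capillary electrophoresis, fitted bidirectionally to DMSO baseline.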

[4] = biological target: Nuclear respiratory factor 1 (Homo sapiens) (UniProt Q16656); assay: ATG_NRF1_CIS: Attagene CIS-FACTORIAL HepG2 Assay for human Nuclear Respiratory Factor 1 (NRF1) Orphan Gene (AID 2282987); settings: HepG2 NRF1 cis-element reporter, Attagene multiplex; actives raise or lower the signal
Procedure, shortened: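 Using DMSO as baseline, gain- or loss-of-signal was fitted for reporter mRNA levels in HepG2 cells transiently transfected with cis-regulated reporter units. Samples were taken 24 h after dosing and read by RT-PCR with capillary electrophoresis.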

[5] = ATG_NFI_CIS: Attagene CIS-FACTORIAL HepG2 Assay for human Nuclear Factor I (NFI) (AID 2282989); settings: HepG2 cis-regulatory reporter, NFI response element transcription; actives raise or lower the signal
Procedure, shortened: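 HepG2, transient MRTU, 24 h exposure; RNA→cDNA→PCR→FAM label→HpaI→CE fluorescence. Bidirectional fit, DMSO = baseline.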

[6] = biological target: Myc proto-oncogene protein (Homo sapiens) (UniProt P01106); assay: ATG_Myc_CIS: Attagene CIS-FACTORIAL HepG2 Assay for human Myelocytomatosis (Myc) Proto-Oncogene Transcription Factor (AID 2282990); settings: HepG2, Attagene cis-reporter transcription factor activity; actives raise or lower the signal
Procedure, shortened: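 DMSO-normalised, bidirectionally fitted reporter mRNA signal. HepG2 cells transfected with cis reporter constructs, treated 24 h; transcripts detected by RT-PCR, 6-FAM primer extension and CE.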

[7] = ATG_NF_kB_CIS: Attagene CIS-FACTORIAL HepG2 Assay for human Nuclear Factor Kappa B (NF-kB) (AID 2282991); settings: HepG2 Attagene cis-factorial NF-kB reporter mRNA; actives raise or lower the signal
Procedure, shortened: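 Endpoint from a 52-component multiplexed HepG2 reporter panel: cis-regulated transcription units transiently transfected, 24 h dosing, reporter mRNA quantified by RT-PCR and capillary electrophoresis, scored as increase or decrease against DMSO.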

[8] = ATG_Oct_MLP_CIS: Attagene CIS-FACTORIAL HepG2 Assay for human Octamer-Binding Transcription Factor (Oct) (AID 2282993); settings: HepG2 Attagene cis-factorial Oct reporter, mRNA; actives raise or lower the signal
Procedure, shortened: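 Multiplexed cis-reporter assay in human liver HepG2 cells, 24 h incubation. Reporter RNA amplified and labelled, then resolved by capillary electrophoresis; DMSO serves as negative control and baseline.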

[9] = biological target: Hepatocyte nuclear factor 4-alpha (Homo sapiens) (UniProt P41235); assay: ATG_HNF4a_TRANS: Attagene TRANS-FACTORIAL HepG2 Assay for human Hepatocyte Nuclear Factor 4 alpha (HNF4a) (AID 2282982; active = hit-call score of the fitted dose curve at least 0.9, where 1 is the maximum); settings: HepG2 HNF4a transactivation reporter, mRNA readout
Procedure, shortened: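 HepG2 cells transiently transfected with multiplexed GAL4-UAS reporter units responsive to chimeric NR-GAL4 proteins; compound exposure 24 h. Reporter mRNA quantified by RT-PCR, 6-FAM labelling, HpaI digestion and capillary electrophoresis; gain of signal versus DMSO baseline.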

[10] = ATG_NRF2_ARE_CIS: Attagene CIS-FACTORIAL HepG2 Assay for human Nuclear Factor Erythroid 2 Related Factor 2 (NFR2) response to Antioxidant Response Elements (ARE) (AID 2282992); settings: HepG2 Attagene ARE/NRF2 reporter, transcription factor activity; actives raise or lower the signal;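 for AC50: reporter mRNA level measured by RT-PCR and capillary electrophoresis fluorescence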
Procedure, shortened: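 Multiplexed reporter mRNA profiling in HepG2 after a 24 h chemical exposure. Curves fitted in both directions relative to DMSO negative control.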

[11] = ATG_M_06_TRANS: Attagene TRANS-FACTORIAL HepG2 Assay for M06 Transcription Factor (Internal Marker) (AID 2282983; active = hit-call score of the fitted dose curve at least 0.9, where 1 is the maximum;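 note: reporter transcript level by RT-PCR then capillary electrophoresis fluorescence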); settings: HepG2 Attagene TRANS M06 internal marker reporter
Procedure, shortened: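 HepG2 cells transiently transfected with GAL4-UAS multiple reporter units, dosed 24 h. Reporter RNA reverse-transcribed, PCR-amplified, 6-FAM-labeled, HpaI-digested and quantified by capillary electrophoresis; this internal-marker signal fitted upward relative to DMSO.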

[12] = biological target: Nuclear receptor subfamily 4 group A member 2 (Homo sapiens) (UniProt P43354); assay: ATG_NURR1_TRANS: Attagene TRANS-FACTORIAL HepG2 Assay for human Nuclear Receptor Related Protein 1 (NURR1) (AID 2282985; active = hit-call score of the fitted dose curve at least 0.9, where 1 is the maximum); settings: HepG2 Attagene TRANS reporter, mRNA readout
Procedure, shortened: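 HepG2 cells transiently transfected with GAL4-UAS reporter units and chimeric NR-Gal4 constructs; chemical exposure 24 h. Reporter mRNA quantified by RT-PCR, fluorescent labelling and capillary electrophoresis; gain of signal fitted relative to DMSO baseline.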

[13] = BSK_3C_TissueFactor: BioMAP Diversity Plus: 3C Assay for Tissue Factor Biomarker Activity (AID 2282997); settings: BioMAP 3C HUVEC, tissue factor biomarker readout; actives raise or lower the signal
Procedure, shortened: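 HUVEC were treated 24 h, then surface tissue factor measured by ELISA and fitted bidirectionally against DMSO. Parallel SRB total-protein staining assessed overt cytotoxicity at the same time point.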

[14] = BSK_3C_uPAR: BioMAP Diversity Plus: 3C Assay for Urokinase-type plasminogen activator receptor (uPAR) Biomarker Activity (AID 2282998); settings: BioMAP 3C HUVEC, uPAR biomarker ELISA; actives raise or lower the signal
Procedure, shortened: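 Dose primary human umbilical vein endothelial cells, incubate 24 h, measure cell-surface uPAR by ELISA, then fit the signal in both directions against the DMSO negative control.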

[15] = BSK_3C_VCAM1: BioMAP Diversity Plus: 3C Assay for Vascular cell adhesion molecule 1 (VCAM1) Biomarker Activity (AID 2282999); settings: BioMAP 3C HUVEC, VCAM1 ELISA, cytokine-stimulated; actives raise or lower the signal
Procedure, shortened: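 Human umbilical vein endothelial cells were dosed with compound for 24 h, after which cell-surface VCAM-1 was quantified by ELISA. Bidirectional curve fitting used DMSO as negative control and activity baseline.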

[16] = BSK_4H_Eotaxin3: BioMAP Diversity Plus: 4H Assay for Eotaxin 3 Biomarker Activity (AID 2283000); settings: primary human endothelial cells (HUVEC); actives raise or lower the signal
Procedure, shortened: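 Eotaxin-3 (CCL26) levels were measured by ELISA in HUVEC primary cultures 24 h post-dosing. Gain or loss of signal was fitted in both directions, with DMSO serving as baseline and negative control.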

[17] = biological target: Bile acid receptor (Homo sapiens) (UniProt Q96RI1); assay: ATG_FXR_TRANS: Attagene TRANS-FACTORIAL HepG2 Assay for Farnesoid X Receptor (FXR) (AID 2282979; active = hit-call score of the fitted dose curve at least 0.9, where 1 is the maximum;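 note: hits raise reporter mRNA above DMSO so AC50 marks FXR activation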); settings: HepG2 Attagene TRANS FXR-GAL4 reporter transcription
Procedure, shortened: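 HepG2 cells were transiently transfected with GAL4-UAS reporters driven by chimeric NR-Gal4 proteins and dosed for 24 h. Reporter mRNA was quantified by RT-PCR, fluorescent labelling, HpaI digestion and capillary electrophoresis, with gain of signal scored versus DMSO.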

[18] = biological target: Oxysterols receptor LXR-alpha (Homo sapiens) (UniProt Q13133); assay: ATG_LXRa_TRANS: Attagene TRANS-FACTORIAL HepG2 Assay for human Liver X Receptor alpha (LXRa) (AID 2282980; active = hit-call score of the fitted dose curve at least 0.9, where 1 is the maximum); settings: HepG2 Attagene TRANS reporter, LXRa transactivation
Procedure, shortened: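 HepG2 cells transiently transfected with GAL4-UAS reporter units for chimeric NR-Gal4 proteins, exposed to chemicals for 24 h. Reporter mRNA quantified by RT-PCR and capillary electrophoresis; gain of signal fitted relative to DMSO.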

[19] = biological target: Oxysterols receptor LXR-beta (Homo sapiens) (UniProt P55055); assay: ATG_LXRb_TRANS: Attagene TRANS-FACTORIAL HepG2 Assay for human Liver X Receptor beta (LXRb) (AID 2282981; active = hit-call score of the fitted dose curve at least 0.9, where 1 is the maximum); settings: HepG2 Attagene TRANS GAL4-LXRb reporter, mRNA
Procedure, shortened: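 HepG2 cells transiently transfected with multiple reporter transcription units carrying chimeric NR-Gal4 proteins acting on GAL4-UAS reporters; compound exposure 24 h. Reporter mRNA quantified by RT-PCR, 6-FAM labelling, HpaI digestion and capillary electrophoresis; gain of signal versus DMSO.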

[20] = biological target: Cellular tumor antigen p53 (Homo sapiens) (UniProt P04637); assay: ATG_p53_CIS: Attagene CIS-FACTORIAL HepG2 Assay for human p53 Transcription Factor (AID 2282994); settings: HepG2 p53 cis-element reporter, Attagene mRNA; actives raise or lower the signal
Procedure, shortened: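 Multiplexed reporter mRNA assay in human HepG2 liver cells; cis-regulated units report endogenous factor activity. Values come from bidirectional curve fitting against DMSO negative control after 24 h treatment.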

Measured: AC50

Sequence of Oxysterols receptor LXR-alpha (Homo sapiens) (Q13133 whole entry, looked up, the tested form may be a part): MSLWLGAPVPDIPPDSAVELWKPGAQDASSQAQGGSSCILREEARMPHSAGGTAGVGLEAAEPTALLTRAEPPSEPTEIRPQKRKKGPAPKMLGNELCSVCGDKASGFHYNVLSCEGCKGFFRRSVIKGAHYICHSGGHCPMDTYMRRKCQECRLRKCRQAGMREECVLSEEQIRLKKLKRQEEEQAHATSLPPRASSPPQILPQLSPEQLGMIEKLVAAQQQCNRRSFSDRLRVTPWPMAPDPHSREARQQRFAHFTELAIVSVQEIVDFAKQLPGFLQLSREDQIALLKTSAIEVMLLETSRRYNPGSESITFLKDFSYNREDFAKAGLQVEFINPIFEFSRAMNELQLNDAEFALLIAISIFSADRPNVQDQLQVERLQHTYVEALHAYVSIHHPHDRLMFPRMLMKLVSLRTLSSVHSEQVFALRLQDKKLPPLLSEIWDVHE
Sequence of Nuclear respiratory factor 1 (Homo sapiens) (Q16656 whole entry, looked up): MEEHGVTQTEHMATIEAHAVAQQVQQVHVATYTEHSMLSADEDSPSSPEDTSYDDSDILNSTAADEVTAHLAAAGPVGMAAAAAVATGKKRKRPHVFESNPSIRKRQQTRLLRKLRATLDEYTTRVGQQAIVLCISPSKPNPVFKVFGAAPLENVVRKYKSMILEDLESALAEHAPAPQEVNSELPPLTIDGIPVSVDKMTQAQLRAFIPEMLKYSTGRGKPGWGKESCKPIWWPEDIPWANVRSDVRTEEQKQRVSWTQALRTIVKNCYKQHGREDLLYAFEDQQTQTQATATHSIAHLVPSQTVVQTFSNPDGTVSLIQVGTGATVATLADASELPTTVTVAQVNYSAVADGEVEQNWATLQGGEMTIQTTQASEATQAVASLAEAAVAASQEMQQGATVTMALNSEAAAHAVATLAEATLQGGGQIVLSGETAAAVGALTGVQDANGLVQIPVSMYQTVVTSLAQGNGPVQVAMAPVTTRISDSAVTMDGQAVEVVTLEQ
Sequence of Oxysterols receptor LXR-beta (Homo sapiens) (P55055 whole entry, looked up, the tested form may be a part): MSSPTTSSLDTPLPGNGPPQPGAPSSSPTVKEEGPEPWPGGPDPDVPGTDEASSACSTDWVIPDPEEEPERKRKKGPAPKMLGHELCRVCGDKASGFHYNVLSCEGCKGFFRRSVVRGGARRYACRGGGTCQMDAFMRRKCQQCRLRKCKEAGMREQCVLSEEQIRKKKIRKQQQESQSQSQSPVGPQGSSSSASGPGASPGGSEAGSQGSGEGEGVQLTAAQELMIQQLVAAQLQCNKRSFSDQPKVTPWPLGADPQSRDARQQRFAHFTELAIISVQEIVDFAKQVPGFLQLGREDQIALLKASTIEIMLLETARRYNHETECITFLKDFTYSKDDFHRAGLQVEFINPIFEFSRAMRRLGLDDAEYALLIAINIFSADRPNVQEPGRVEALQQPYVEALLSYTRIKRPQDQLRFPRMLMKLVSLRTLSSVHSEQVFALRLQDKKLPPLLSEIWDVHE
Sequence of Transcriptional activator Myb (Homo sapiens) (P10242 whole entry, looked up): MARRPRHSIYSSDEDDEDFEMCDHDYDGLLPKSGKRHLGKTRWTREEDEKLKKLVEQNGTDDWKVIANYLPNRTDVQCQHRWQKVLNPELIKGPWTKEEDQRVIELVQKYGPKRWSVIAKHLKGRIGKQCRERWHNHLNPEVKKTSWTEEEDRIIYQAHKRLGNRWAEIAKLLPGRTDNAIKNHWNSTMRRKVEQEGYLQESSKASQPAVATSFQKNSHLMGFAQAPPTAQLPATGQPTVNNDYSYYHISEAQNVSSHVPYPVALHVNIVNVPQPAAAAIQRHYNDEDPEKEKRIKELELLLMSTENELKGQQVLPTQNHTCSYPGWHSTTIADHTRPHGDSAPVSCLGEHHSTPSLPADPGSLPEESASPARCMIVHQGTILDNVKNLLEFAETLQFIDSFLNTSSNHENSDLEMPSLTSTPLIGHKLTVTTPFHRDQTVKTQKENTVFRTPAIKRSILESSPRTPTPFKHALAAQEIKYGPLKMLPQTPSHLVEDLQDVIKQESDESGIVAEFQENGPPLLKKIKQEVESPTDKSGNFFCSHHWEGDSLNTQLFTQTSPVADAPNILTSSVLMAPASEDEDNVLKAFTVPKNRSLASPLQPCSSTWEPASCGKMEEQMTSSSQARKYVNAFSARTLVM
Sequence of Hepatocyte nuclear factor 4-alpha (Homo sapiens) (P41235 whole entry, looked up, the tested form may be a part): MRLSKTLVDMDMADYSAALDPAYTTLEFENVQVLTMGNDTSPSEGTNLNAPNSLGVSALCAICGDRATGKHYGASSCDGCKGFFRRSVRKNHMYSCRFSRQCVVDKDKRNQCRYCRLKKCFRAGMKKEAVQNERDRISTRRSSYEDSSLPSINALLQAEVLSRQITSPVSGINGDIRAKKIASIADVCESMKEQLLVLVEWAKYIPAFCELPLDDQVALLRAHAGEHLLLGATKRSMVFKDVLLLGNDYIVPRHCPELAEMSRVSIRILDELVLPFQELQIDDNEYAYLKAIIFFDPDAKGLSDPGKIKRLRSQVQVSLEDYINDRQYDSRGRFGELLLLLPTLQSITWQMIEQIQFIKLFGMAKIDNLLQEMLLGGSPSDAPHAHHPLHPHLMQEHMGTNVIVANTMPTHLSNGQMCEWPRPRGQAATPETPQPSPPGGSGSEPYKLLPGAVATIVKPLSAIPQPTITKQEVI
Sequence of Bile acid receptor (Homo sapiens) (Q96RI1 whole entry, looked up, the tested form may be a part): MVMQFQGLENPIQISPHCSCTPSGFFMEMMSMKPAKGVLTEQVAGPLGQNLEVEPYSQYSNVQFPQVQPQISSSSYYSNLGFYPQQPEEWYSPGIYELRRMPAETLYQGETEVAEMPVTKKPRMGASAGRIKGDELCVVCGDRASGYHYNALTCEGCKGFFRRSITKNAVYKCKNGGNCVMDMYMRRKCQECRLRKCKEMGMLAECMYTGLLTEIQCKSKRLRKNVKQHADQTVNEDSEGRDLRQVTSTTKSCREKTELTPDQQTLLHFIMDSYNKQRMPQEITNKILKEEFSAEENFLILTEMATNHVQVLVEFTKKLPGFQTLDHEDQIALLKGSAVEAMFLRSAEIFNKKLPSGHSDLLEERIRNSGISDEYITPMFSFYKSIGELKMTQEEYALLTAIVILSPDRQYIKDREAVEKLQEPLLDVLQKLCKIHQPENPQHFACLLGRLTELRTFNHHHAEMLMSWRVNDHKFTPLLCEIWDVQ
Sequence of Myc proto-oncogene protein (Homo sapiens) (P01106 whole entry, looked up): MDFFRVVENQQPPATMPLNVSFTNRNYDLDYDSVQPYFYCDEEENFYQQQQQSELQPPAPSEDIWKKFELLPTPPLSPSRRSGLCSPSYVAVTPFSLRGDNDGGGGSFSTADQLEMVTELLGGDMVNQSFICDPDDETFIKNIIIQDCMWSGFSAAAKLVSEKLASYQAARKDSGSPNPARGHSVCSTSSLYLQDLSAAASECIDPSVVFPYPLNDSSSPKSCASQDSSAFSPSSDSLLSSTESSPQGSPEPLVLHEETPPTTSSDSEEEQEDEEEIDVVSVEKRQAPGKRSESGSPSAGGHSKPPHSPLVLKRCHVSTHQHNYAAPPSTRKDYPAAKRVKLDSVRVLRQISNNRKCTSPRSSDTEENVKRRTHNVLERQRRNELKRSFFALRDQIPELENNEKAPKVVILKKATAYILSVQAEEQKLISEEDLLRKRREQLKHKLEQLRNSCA
Sequence of Nuclear receptor subfamily 4 group A member 2 (Homo sapiens) (P43354 whole entry, looked up, the tested form may be a part): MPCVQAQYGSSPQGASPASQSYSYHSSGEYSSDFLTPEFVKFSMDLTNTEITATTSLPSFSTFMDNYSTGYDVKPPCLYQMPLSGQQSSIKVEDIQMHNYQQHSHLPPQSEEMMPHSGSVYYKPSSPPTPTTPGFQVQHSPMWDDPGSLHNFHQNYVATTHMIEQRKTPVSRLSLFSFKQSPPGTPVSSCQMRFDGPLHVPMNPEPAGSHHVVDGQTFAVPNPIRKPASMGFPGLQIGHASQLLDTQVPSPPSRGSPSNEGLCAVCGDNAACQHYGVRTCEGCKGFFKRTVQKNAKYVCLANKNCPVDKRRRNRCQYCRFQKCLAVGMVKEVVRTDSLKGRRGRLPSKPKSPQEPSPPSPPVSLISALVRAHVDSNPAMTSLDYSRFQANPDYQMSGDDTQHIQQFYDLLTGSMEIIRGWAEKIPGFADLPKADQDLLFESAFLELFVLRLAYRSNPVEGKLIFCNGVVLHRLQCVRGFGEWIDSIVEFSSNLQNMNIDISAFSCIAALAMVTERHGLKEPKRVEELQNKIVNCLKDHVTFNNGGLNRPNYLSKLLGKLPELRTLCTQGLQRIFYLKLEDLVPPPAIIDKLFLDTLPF
Sequence of Cellular tumor antigen p53 (Homo sapiens) (P04637 whole entry, looked up): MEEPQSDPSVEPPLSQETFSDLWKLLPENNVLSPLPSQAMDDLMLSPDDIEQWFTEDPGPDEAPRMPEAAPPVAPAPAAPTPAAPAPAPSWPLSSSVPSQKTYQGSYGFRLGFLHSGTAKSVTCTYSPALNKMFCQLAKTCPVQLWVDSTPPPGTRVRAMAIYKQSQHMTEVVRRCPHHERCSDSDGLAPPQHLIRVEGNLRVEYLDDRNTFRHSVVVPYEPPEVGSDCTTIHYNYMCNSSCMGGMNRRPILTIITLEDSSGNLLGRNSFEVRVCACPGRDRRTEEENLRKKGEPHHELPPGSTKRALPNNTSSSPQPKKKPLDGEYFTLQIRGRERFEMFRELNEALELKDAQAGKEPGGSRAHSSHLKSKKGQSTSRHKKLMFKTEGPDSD

O=C1CC2CC1C1CCCC21 (centres undefined)
inactive: [1] | [2] | [3] | [4] | [5] | [6] | [7] | [8]

NC(=O)C1CO1 (centres undefined)
inactive: [1] | [9] | [2] | [3] | [4] | [5] | [6] | [7] | [10] | [8]

c1ccc2c(c1)ccc1ncccc12
active: [6] 26.7 µM | [10] 148 µM | [13] 8 µM | [14] 13.4 µM | [16] 20 µM
inactive: [1] | [9] | [11] | [12] | [3] | [8] | [15]

CCCCCCCCCCCCCCCC[N+](C)(C)CC
active: [9] 11 µM | [4] 9.68 µM | [6] 8.97 µM | [20] 11.8 µM | [13] 12.1 µM | [14] 0.65 µM | [15] 3.17 µM | [16] 2.24 µM
not listed: [1] | [5] | [7]
inactive: all other assays above

CCCCC(CC)COCC1CO1 (centres undefined)
inactive: [1] | [9] | [11] | [2] | [3] | [4] | [5] | [6] | [7] | [10] | [8] | [13] | [14] | [15] | [16]
active: [16] 3.97 µM

CC(=O)CC(N)=O
inactive: [1] | [9] | [2] | [3] | [4] | [6] | [7] | [10] | [20]

C(=CC=Nc1ccccc1)C=CNc1ccccc1
active: [10] 49.4 µM
not listed: [1] | [9] | [13] | [14] | [15] | [16] | [20]
inactive: all other assays above

Nc1cccc(C(F)(F)F)c1
inactive: [17] | [18] | [19] | [11] | [2] | [12] | [3] | [4] | [6] | [10] | [8]

CC(=O)C=CC1C(C)=CCC(C)C1(C)C (centres undefined)
inactive: [1] | [11] | [2] | [12] | [3] | [5] | [6] | [7] | [8] | [20]
active: [10] 27.8 µM

CCCCCCCCC(=O)OCC
active: [10] 47.4 µM
not listed: [11] | [13] | [14] | [15] | [16] | [17] | [18] | [19]
inactive: all other assays above
